The values below come from PubChem BioAssay (NCI).

A short description of test [1]: NCI Yeast Anticancer Drug Screen. Data for the rad50 strain (AID 155).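 Also: 0% = growth of vehicle-only cultures of the same strain.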 The settings on record: S. cerevisiae rad50 strain growth inhibition, active compounds read high. The method, boiled down: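 Genetically altered yeast (DNA repair pathway); compound treatment; growth inhibition vs vehicle ctrl.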
A short description of test [2]: NCI Yeast Anticancer Drug Screen. Data for the mec2-1 strain (AID 157). The note with it: S. cerevisiae mec2-1 strain, active compounds read high. The gist of the method:
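Growth inhibition is read against vehicle-treated controls after compound exposure of the mec2-1 yeast strain, which is defective in DNA damage repair or cell cycle control.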

The nature of test [3]: NCI Yeast Anticancer Drug Screen. Data for the sgs1 mgt1 strain (AID 161).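 Also: 0% = growth of cultures given vehicle only.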 The note with it: S. cerevisiae sgs1 mgt1 strain, active compounds read high. The gist of the method:
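Percent growth inhibition was derived by comparing compound-exposed mutant yeast with vehicle-exposed cultures. The strain carries alterations in DNA damage repair.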

Test [4] in a line: NCI Yeast Anticancer Drug Screen. Data for the cln2 rad14 strain (AID 165).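 Also: 0% = growth equal to vehicle treated cultures.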 The settings on record: S. cerevisiae cln2 rad14 strain, active compounds read high. The method, boiled down: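 Growth inhibition, relative to vehicle-treated controls, is the read-out. The test organism is a yeast strain with defined genetic alterations, cln2 rad14.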
The nature of test [5]: NCI Yeast Anticancer Drug Screen. Data for the bub3 strain (AID 167). The note with it: S. cerevisiae bub3 mutant strain, active compounds read high. The method, boiled down: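 Yeast carrying a defined mutation is treated with each compound, and growth is compared with that of vehicle-exposed cells to give inhibition.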
Test [6] in a line: NCI Yeast Anticancer Drug Screen. Data for the mlh1 rad18 strain (AID 175). The settings on record: S. cerevisiae mlh1 rad18 strain growth inhibition, active compounds read high. The method, boiled down: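 Cells of a genetically altered yeast strain, deficient in DNA damage repair, were treated with compound. Their growth was then compared with that of vehicle-treated cultures to give inhibition.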

Where [7] appears, read: at 5.0 µM (retest, dose inferred, filed as 0.5).
[8] abbreviates: at 50.0 µM (retest, dose inferred, filed as 5.0).

This is part of a sample that, as a whole, favours compounds with a hit. Of some 79,000 tested, about 15% had one in any assay. A number with no mark means an inactive call. The source made the active and inactive calls. Rule as the data show it: active = growth inhibition above about 70%; inactive = the rest.

In the case of `O=C1c2ccccc2C(=O)c2cc(O)ccc21`, the growth inhibition is 34% in test [1] (setting [7]); 91% (active) in test [1] (setting [8]); 84.8% (active) in test [1] (at 50.0 µM); -13% in test [2] (setting [7]); 77% (active) in test [2] (setting [8]); 56.1% in test [2] (at 50.0 µM). In addition, the growth inhibition in test [3] (setting [7]) was 2%; in test [3] (setting [8]) it was 82% (active); in test [3] (at 50.0 µM), 69%; in test [4] (setting [7]) it was 11%; in test [4] (setting [8]), 54%; in test [4] (at 50.0 µM), 64.4%. The growth inhibition in test [5] (setting [7]) is 44%; in test [5] (setting [8]), 84% (active); in test [5] (at 50.0 µM), 80.3% (active); in test [6] (setting [7]) it was 15%; in test [6] (setting [8]), 87% (active); in test [6] (at 50.0 µM), 85% (active).
In the case of `CCCCC(CC)COP(=O)(OCC(CC)CCCC)OCC(CC)CCCC` (configuration not stated), the growth inhibition in test [1] (setting [7]) was 0%; in test [1] (setting [8]), 7%; in test [1] (at 50.0 µM), 15.8%; in test [2] (setting [7]), 13%; in test [2] (setting [8]), -7%; in test [2] (at 50.0 µM) it was 10.6%. The growth inhibition in test [3] (setting [7]) was 9%; in test [3] (setting [8]) it was 18%; in test [3] (at 50.0 µM), -2.85%; in test [4] (setting [7]) it was 0%; in test [4] (setting [8]) it was -3%; in test [4] (at 50.0 µM), 0.85%. The growth inhibition was -5% in test [5] (setting [7]); -11% in test [5] (setting [8]); -6.75% in test [5] (at 50.0 µM); -4% in test [6] (setting [7]); -12% in test [6] (setting [8]); 29.1% in test [6] (at 50.0 µM).
In the case of `CC(=O)Nc1n[n+]([O-])c2cc(C)ccc2[n+]1[O-]`, the growth inhibition in test [1] (setting [7]) is 96% (active); in test [1] (setting [8]), 99% (active); in test [1] (at 50.0 µM), 99.2% (active); in test [2] (setting [7]) it was 96% (active); in test [2] (setting [8]), 99% (active); in test [2] (at 50.0 µM) it was 99.7% (active). Also, the growth inhibition in test [3] (setting [7]) was 93% (active); in test [3] (setting [8]), 99% (active); in test [3] (at 50.0 µM) it was 99.4% (active); in test [4] (setting [7]), 92% (active); in test [4] (setting [8]), 99% (active); in test [4] (at 50.0 µM), 99% (active). For the same compound, the growth inhibition in test [5] (setting [7]) is 95% (active); in test [5] (setting [8]), 99% (active); in test [5] (at 50.0 µM), 99% (active); in test [6] (setting [7]), 97% (active); in test [6] (setting [8]) it was 99% (active); in test [6] (at 50.0 µM) it was 99.4% (active).
In the case of `CCN(CC)c1ccc(/C=C2/C[N+](C)(C)C/C(=C/c3ccc(N(CC)CC)cc3)C2=O)cc1`, the growth inhibition in test [1] (setting [7]) is -17%; in test [1] (setting [8]), 95% (active); in test [1] (at 50.0 µM) it was 79.5% (active); in test [2] (setting [7]), -19%; in test [2] (setting [8]), 91% (active); in test [2] (at 50.0 µM), 78.5% (active). The growth inhibition in test [3] (setting [7]) is -13%; in test [3] (setting [8]), 97% (active); in test [3] (at 50.0 µM) it was 79.2% (active); in test [4] (setting [7]), 4%; in test [4] (setting [8]) it was 95% (active); in test [4] (at 50.0 µM) it was 76.5% (active). Moreover, the growth inhibition was -20% in test [5] (setting [7]); 80% (active) in test [5] (setting [8]); 81.5% (active) in test [5] (at 50.0 µM); -6% in test [6] (setting [7]); 96% (active) in test [6] (setting [8]); 82.2% (active) in test [6] (at 50.0 µM).
With `CC(C)(Br)C(=O)c1ccc([N+](=O)[O-])o1`, the growth inhibition was 49% in test [1] (setting [7]); 99% (active) in test [1] (setting [8]); 90.6% (active) in test [1] (at 50.0 µM); 62% in test [2] (setting [7]); 100% (active) in test [2] (setting [8]); 93.5% (active) in test [2] (at 50.0 µM). In addition, the growth inhibition in test [3] (setting [7]) was 85% (active); in test [3] (setting [8]), 100% (active); in test [3] (at 50.0 µM), 89.4% (active); in test [4] (setting [7]), 51%; in test [4] (setting [8]), 99% (active); in test [4] (at 50.0 µM), 84.2% (active). Moreover, the growth inhibition is 42% in test [5] (setting [7]); 99% (active) in test [5] (setting [8]); 91.8% (active) in test [5] (at 50.0 µM); 91% (active) in test [6] (setting [7]); 99% (active) in test [6] (setting [8]); 91% (active) in test [6] (at 50.0 µM).
For `CC=CCOc1cc(NC(=S)OC(C)C)ccc1Cl` (mixture of isomers), the growth inhibition in test [1] (setting [7]) is 28%; in test [1] (setting [8]) it was 94% (active); in test [1] (at 50.0 µM), 79.2% (active); in test [2] (setting [7]) it was 18%; in test [2] (setting [8]), 97% (active); in test [2] (at 50.0 µM), 89.2% (active). In addition, the growth inhibition is 31% in test [3] (setting [7]); 92% (active) in test [3] (setting [8]); 88.4% (active) in test [3] (at 50.0 µM); 22% in test [4] (setting [7]); 96% (active) in test [4] (setting [8]); 90% (active) in test [4] (at 50.0 µM). For the same compound, the growth inhibition is 27% in test [5] (setting [7]); 97% (active) in test [5] (setting [8]); 89.7% (active) in test [5] (at 50.0 µM); 25% in test [6] (setting [7]); 96% (active) in test [6] (setting [8]); 85.8% (active) in test [6] (at 50.0 µM).
For `CC1=Nc2ccccc2C1C(Cc1ccccc1N)c1c(C)[nH]c2ccccc12` (configuration not stated), the growth inhibition was 15% in test [1] (setting [7]); 97% (active) in test [1] (setting [8]); 95.6% (active) in test [1] (at 50.0 µM); 16% in test [2] (setting [7]); 95% (active) in test [2] (setting [8]); 95.4% (active) in test [2] (at 50.0 µM). The growth inhibition in test [3] (setting [7]) is 11%; in test [3] (setting [8]) it was 90% (active); in test [3] (at 50.0 µM), 88.8% (active); in test [4] (setting [7]), 15%; in test [4] (setting [8]), 98% (active); in test [4] (at 50.0 µM), 94.5% (active). The growth inhibition in test [5] (setting [7]) is 7%; in test [5] (setting [8]), 95% (active); in test [5] (at 50.0 µM), 89.6% (active); in test [6] (setting [7]), 11%; in test [6] (setting [8]) it was 96% (active); in test [6] (at 50.0 µM) it was 97% (active).
`[N-]=[N+]=Nc1c(C=O)c(=O)n(-c2ccccc2)c2ccccc12`: the growth inhibition in test [1] (setting [7]) was 8%; in test [1] (setting [8]), 57%; in test [1] (at 50.0 µM), 67.2%; in test [2] (setting [7]) it was -1%; in test [2] (setting [8]), 60%; in test [2] (at 50.0 µM) it was 80.4% (active). For the same compound, the growth inhibition in test [3] (setting [7]) was -5%; in test [3] (setting [8]), 47%; in test [3] (at 50.0 µM), 79% (active); in test [4] (setting [7]), 0%; in test [4] (setting [8]), 29%; in test [4] (at 50.0 µM) it was 63.5%. Moreover, the growth inhibition in test [5] (setting [7]) was -23%; in test [5] (setting [8]) it was 26%; in test [5] (at 50.0 µM), 63.6%; in test [6] (setting [7]) it was 6%; in test [6] (setting [8]), 67%; in test [6] (at 50.0 µM), 68.7%.
`C=C1CC2(C[C@@H](c3ccccc3)O[C@@H](c3ccccc3)C2)OC1=O` (some centres not stated): the growth inhibition was 20% in test [1] (setting [7]); 97% (active) in test [1] (setting [8]); 95% (active) in test [1] (at 50.0 µM); 4% in test [2] (setting [7]); 98% (active) in test [2] (setting [8]); 94.6% (active) in test [2] (at 50.0 µM). The growth inhibition in test [3] (setting [7]) was 2%; in test [3] (setting [8]), 98% (active); in test [3] (at 50.0 µM), 94.5% (active); in test [4] (setting [7]) it was 35%; in test [4] (setting [8]), 97% (active); in test [4] (at 50.0 µM), 90.5% (active). The growth inhibition is 33% in test [5] (setting [7]); 98% (active) in test [5] (setting [8]); 95.2% (active) in test [5] (at 50.0 µM); 15% in test [6] (setting [7]); 98% (active) in test [6] (setting [8]); 92.5% (active) in test [6] (at 50.0 µM).
